Pf growth 48h: Primary qHTS for delayed death inhibitors of the malarial parasite plastid, 48 hour incubation. AID 504832, 2011. Potency, µM (top dose mostly 28.7 µM), for the others: at the top dose activity change, negative = inhibition, hits mostly inhibitors. hit rate 5.9% among 310,000. P. falciparum luciferase growth in erythrocytes, 48 h; also: % is scaled to controls: 0 for no effect and ±100 for the full control effect
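Luminescence readout; reporter = integrated firefly luciferase in P. falciparum. RBC culture at 2% hematocrit, 0.1% parasitemia final, 37 C/5% CO2; decreased signal taken as growth inhibition.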
SARS PLpro yeast: qHTS of Yeast-based Assay for SARS-CoV PLP; S. cerevisiae expressing SARS-CoV PLpro, growth rescue; Potency, µM (top dose mostly 32.9 µM), without a hit: at the highest dose activity, positive = growth rescue, hits mostly activators; hit rate 0.19% among 330,000; calls by dose curve; also: 0% is about no effect; nearly all actives have a fitted effect of over 55% in size
AmpC inh detg: qHTS Inhibitors of AmpC Beta-Lactamase (assay with detergent); P00811; AmpC hydrolysis of nitrocefin, absorbance 480 nm, 0.01% Triton; Potency, µM (doses to about 114 µM), inactives show at the top dose activity change, negative = inhibition, usual class: inhibitors; hit rate 0.041% among 370,000;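 also: 0% = no-compound wells and -100% = no-enzyme wells; nearly all actives have a fitted effect of over 25% in size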
Target sequence (P00811 whole entry, looked up): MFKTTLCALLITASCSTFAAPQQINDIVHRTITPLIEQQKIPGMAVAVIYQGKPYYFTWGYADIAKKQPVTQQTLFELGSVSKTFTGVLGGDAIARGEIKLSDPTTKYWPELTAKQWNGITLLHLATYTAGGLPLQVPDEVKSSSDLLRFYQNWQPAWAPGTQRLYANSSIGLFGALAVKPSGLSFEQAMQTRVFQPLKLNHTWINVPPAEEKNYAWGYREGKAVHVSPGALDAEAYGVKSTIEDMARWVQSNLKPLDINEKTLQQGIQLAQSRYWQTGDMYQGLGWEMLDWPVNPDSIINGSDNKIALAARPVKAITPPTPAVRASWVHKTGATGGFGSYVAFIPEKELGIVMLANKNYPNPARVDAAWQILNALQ
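AmpC (5.3 nM in the dispensed reagent) in 20 mM phosphate pH 7.0 with 0.01% (detergent screen) or 0.0001% Triton X-100 was preincubated with compounds for 15 min at room temperature. Nitrocefin was then added from an 800 uM solution, and hydrolysis was followed at 480 nm.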
Sm TGR inh: qHTS Assay for the Inhibitors of Schistosoma Mansoni Peroxiredoxins; Schistosoma mansoni thioredoxin glutathione reductase (TGR), Q962Y6; purified TGR, DTNB reduction, TNB absorbance 405 nm; Potency, µM (highest dose often 114 µM), for inactives: at the highest dose activity change, negative = inhibition, actives largely listed as inhibitors; hit rate 3% among 360,000; AID 485364, 2010; also: % is scaled to controls: 0 for no effect and ±100 for the full control effect; nearly all actives have a fitted effect of over 60% in size
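TGR 20 nM + NADPH 100 uM (dispensed conc.), cpd preinc 15 min RT; start with NADPH (500 uM addition) then DTNB (15 mM addition). Kinetic TNB absorbance, 405 nm filter. Four-parameter Hill fit across titration.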
AmpC no deterg: qHTS Inhibitors of AmpC Beta-Lactamase (assay without detergent). Potency, µM (top dose mostly 57.1 µM), inactives show at the highest dose activity change, negative = inhibition, most hits filed as inhibitors. AmpC nitrocefin hydrolysis, absorbance 480 nm, 0.0001% Triton. AID 485341, 2010. hit rate 0.52% among 330,000;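 also: plate controls were no compound for no effect and no enzyme for full effect; nearly all actives have a fitted effect of over 20% in size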
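AmpC (5.3 nM in the dispensed reagent) in 20 mM phosphate pH 7.0 with 0.01% (detergent screen) or 0.0001% Triton X-100 was preincubated with compounds for 15 min at room temperature. Nitrocefin was then added from an 800 uM solution, and hydrolysis was followed at 480 nm.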
Pf growth 96h: Primary qHTS for delayed death inhibitors of the malarial parasite plastid, 96 hour incubation. P. falciparum luciferase reporter growth, 96 h. Potency, µM (top dose mostly 28.7 µM), for the others: at the highest dose activity change, negative = inhibition, most hits filed as inhibitors. hit rate 6.9% among 320,000. AID 504834, 2011; also: % is scaled to controls: 0 for no effect and ±100 for the full control effect
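Compounds incubated with erythrocytes infected by luciferase-expressing P. falciparum (2% hematocrit, 0.05% parasitemia final) for 96 hours, 37 C in 5% CO2. Growth inhibition scored as decreased luciferase luminescence.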
Starred values were filed as active, the others as inactive; ? = inconclusive; . = no result given. Only some compounds are listed: those with a hit (about 12% of all), similar ones and a draw of the others. Unless noted, calls follow the shape of the dose curve; as a rule, active = well fitted curve in the direction sought with a large enough effect; inconclusive = small, poorly fitted or top-dose-only effect, or another doubt; inactive = no such curve, though single readings can be large; an effect the other way counts as inactive or inconclusive. Potency is read from the fitted curve at half-maximal effect.

SMILES	Pf growth 48h	SARS PLpro yeast	AmpC inh detg	Sm TGR inh	AmpC no deterg	Pf growth 96h
O=[N+]([O-])c1ccc(N2CCCCC2)nc1N1CCCCC1	2.1µM*	-1%	-2%	5%	-28%	3.3µM*
CCN1CCN(c2cc(C)c3cc(NC(=O)Cc4ccccc4OC)ccc3n2)CC1	12µM*	1%	-12%	-17%	-13%	?
CCSc1ccc([C@@H]2[C@H]3C(=O)N(C)C(=O)[C@H]3[C@]3(C(=O)OC)CCCCN23)cc1OC	10µM*	-6%	0%	0%	189%	?
CCN(CC)c1ccc(Nc2cc3n(c(=O)n2)CCc2cc(OC)c(OC)cc2-3)cc1	?	1%	0%	-32%	60%	10µM*
CCN(c1ccccc1)S(=O)(=O)c1ccc(Cl)c(NC(=O)CSc2nncn2C)c1	?	1%	-5%	-5%	10%	8.3µM*
COc1ccc(OC)c(CNc2ccc3c(c2)CCC3)c1	?	?	1%	?	-20%	10µM*
CCc1cc(=O)oc2cc(C)cc(OCC(=O)NCCc3c[nH]c4ccccc34)c12	1.9µM*	-5%	?	3%	-12%	2.6µM*
N#Cc1c2c(c(NCc3cccnc3)n3c1nc1ccccc13)CCC2	2.9µM*	-4%	-3%	-17%	-12%	.
O=C(Nc1cc(Br)ccc1O)c1cnn2c(C(F)F)cc(C3CC3)nc12	4.1µM*	-6%	-7%	0%	?	-23%
CCN(CC)c1ccc(/C=C2/SC(=O)N(C(C)C)C2=O)o1	?	-89%	-14%	11µM*	-24%	?
N#C/C(=C/c1ccc(N2CCOCC2)o1)c1ccc(Br)cc1	76%	-11%	-7%	2µM*	45%	5.2µM*
COc1ccc(CCNC(=O)CSc2cc(=O)[nH]c(N)n2)cc1OC	4%	-5%	-12%	6%	22%	12µM*
CC(C)CCNC(=O)c1cnn2c(C(F)(F)F)cc(-c3ccco3)nc12	?	-9%	3%	20µM*	-6%	9.3µM*
CCc1ccc(-c2cn3c(n2)sc2cc(C(=O)NCCc4ccc(OC)cc4OC)ccc23)cc1	.	.	17%	0%	.	.
COc1ccc(-c2cc(=S)ss2)cc1	28%	.	.	.	.	?
Cc1c(CC(=O)NCCc2ccccc2)c(=O)oc2c(C)c3occ(C(C)(C)C)c3cc12	.	.	6%	-10%	.	.
CC(C)CN(C(=O)c1ccco1)C1CCS(=O)(=O)C1 (stereo not given)	2%	-1%	?	-1%	-5%	-10%
COc1ccc(/C=C(\C#N)C(=O)OCC(=O)NCc2ccccc2OC)cc1	-25%	-13%	?	2%	32µM*	?
O=C(Cn1c(=O)c2c(ncn2Cc2ccccc2)n(Cc2ccccc2)c1=O)N1CCCC1	?	3%	-13%	-16%	121%	?
CCOc1ccc(-c2cc(C(=O)NCc3ccccc3Cl)c3ccccc3n2)cc1	.	.	5%	3%	.	.
CC(=O)Nc1sc(N/N=C/c2ccccc2F)nc1-c1ccc(C)cc1	8.3µM*	1%	-2%	32µM*	-39%	?
COc1ccc(NC(=O)C(c2ccc(OC)cc2)N(C)C(=O)CC2NC(=O)NC2=O)cc1 (stereo not given)	16%	0%	-13%	-8%	-9%	12µM*
COc1ccc(NC(=O)c2sc3nc(N4CCOCC4)c4c(c3c2N)CC(C)(C)OC4)cc1	26%	-2%	?	-26%	-3%	?
CCOc1ccccc1NC(=O)C1COc2ccccc2O1 (stereo not given)	?	-7%	-4%	5%	-17%	?
O=C(N/N=C/c1c(O)ccc2ccccc12)c1cccnc1	?	-9%	-2%	?	-17%	-6%
SMILES	Pf growth 48h	SARS PLpro yeast	AmpC inh detg	Sm TGR inh	AmpC no deterg	Pf growth 96h
COC(=O)[C@H](Cc1ccccc1)NC(=O)O[C@H]1C(=O)c2ccc(OC)cc2O[C@@H]1c1ccc2c(c1)OCO2	13%	-20%	-12%	-12%	?	-8%
CCOC(=O)Cc1csc(NC(=O)/C=C/c2ccc(Br)o2)n1	77%	-1%	7%	10µM*	-17%	?
COc1ccc(Br)cc1[C@@H]1Nc2ccc(C(=O)O)cc2[C@@H]2C=CC[C@@H]21	.	.	-10%	-20%	.	.
CN(C(=O)CCN1C(=O)S/C(=C\c2ccccc2)C1=O)C1CCS(=O)(=O)C1 (stereo not given)	?	17%	4%	3%	-1%	?
O=C(CCCc1ccccc1)NC1CC(=O)N(c2ccc(F)cc2)C1 (stereo not given)	.	.	4%	-1%	.	.
Cc1ccc(CNC(=O)c2ccc(CNS(=O)(=O)c3ccc4c(c3)C(C)(C)C(=O)N4C)cc2)o1	?	4%	-9%	50µM*	-10%	-6%
C=CCNCCCOc1ccc(Cl)cc1Br	-15%	-10%	-2%	-6%	-18%	?
O=S(=O)(c1ccc2nc(-c3ccccc3)[nH]c2c1)N1CCN(c2ccc(Cl)cc2)CC1	12µM*	-7%	?	-5%	-56%	?
Cn1nnc(NC(=O)c2ccc3ccccc3c2)n1	?	2%	-6%	-1%	-12%	?
CC(C)c1ccc(NC(=O)C(C)N(c2ccccc2)S(C)(=O)=O)cc1 (stereo not given)	.	.	-5%	0%	.	.
Cn1ncc2c(Nc3ccccc3Cl)nc(Nc3ccccc3Cl)nc21	7.4µM*	-2%	-6%	-13%	27%	?
Oc1ccc(-c2n[nH]c(=S)n2-c2ccc3c(c2)OCCO3)c(O)c1	0.41µM*	-10%	-8%	-6%	-15%	0.066µM*
O=C1Cc2cc(NS(=O)(=O)c3cc(F)ccc3F)cc3c2N1CCC3	?	3%	?	3%	?	?
